Inconclusive results are not listed. A number with no mark means an inactive call. Calls of active or inactive are those of the source. The call rests on the fitted dose curve; in most records, active means well fitted cell-killing curve with a large enough effect; inconclusive means small, poorly fitted or top-dose-only effect; inactive means flat fitted curve, though single readings scatter.
Experiment: qHTS of pediatric cancer cell lines to identify multiple opportunities for drug repurposing: Primary screen for RD cells (AID 1347104); further: nearly all actives have a fitted effect of over 55% in size
Conditions: RD rhabdomyosarcoma viability, CellTiter-Glo luminescence, 48 h; series mostly up to 46 µM; activity change, negative = cytotoxic: at the top concentration
Excerpt: Drug repurposing or repositioning has been offered as a strategy for drug development in oncology programs. This approach has special potential for childhood cancers and other rare or orphan diseases, where the expected return on new drug development has been a disincentive to pharmaceuticals. […] In this project we exploit the poly-pharmacology of drugs to discover new indications via phenotypic screening of a panel of 19 well-characterized cell lines derived from solid tumors seen in children and adolescents. The goal is to identify approved drugs with previously unrecognized anticancer properties that has the potential to reveal new mechanisms and biological processes involved in carcinogenesis or drug resistance. We employed a titration-based paradigm (quantitative high-throughput screening or qHTS), where all compounds were tested at multiple concentrations for their effect on cell viability. Concentration-response curves (CRCs) were derived directly from the primary screen, and both potency and efficacy values were used to identify compounds with robust bioactivity profiles. We screened the NIH Chemical Genomics Center (NCGC) Pharmaceutical Collection (NPC) and Mechanism Interrogation Plate (MIPE) small molecule collections of approved and investigational compounds against these cell lines; and measured metabolically active cells after 48 hours of compound treatment as a proxy for cell viability. […] Assay Submitter: Nathalia J. Martinez, National Center for Advancing Translational Sciences, National Institutes of Health, Rockville, MD, USA; email: natalia.martinez@nih.gov Shen, M et al. Quantitative high-throughput phenotypic screening of pediatric cancer cell lines identifies multiple opportunities for drug repurposing. Oncotarget 2017 Dec 19;9(4):4758-4772. PMID 29435139.
The cells were obtained from University of North Carolina (UNC), Pediatric Preclinical Testing Program (PPT), and Coriell Institute (CI). qHTS cell viability assay: Cells were assayed in growth media at a density of 500-1,000 cells/well. Five microliters of cells were dispensed into 1,536-well, white, solid-bottom, TC-treated plates (Greiner Bio One) using a multidrop dispenser and incubated at 37 degrees C, 5% CO2, under a humidified atmosphere for 5 hours. Twenty-three nanoliters of compounds and controls (neutral control DMSO or positive control bortezomib at final concentration of 2.3 µM) were subsequently transferred by Kalypsys pintool. For primary screens, the MIPE collection was tested at 11-point dilutions (final concentrations range from 0.78 nM to 46 µM) and the NPC collection at 8-point dilutions (final concentrations range from 0.59 nM to 46 µM). Compounds tested in follow-up screens were assayed at 11-point dilutions. Cells were incubated for 48 hours, followed by addition of 3 µL of CellTiter-Glo (Promega). After a 15 min incubation at room temperature, samples were analyzed for luminescence intensity using a ViewLux High-throughput CCD imager equipped with clear filters.
Potency means the concentration at half of the fitted maximal effect.

Row | Structure (SMILES) | activity change, negative = cytotoxic | Potency
1 | c1ccc2sc(SSc3nc4ccccc4s3)nc2c1 | 3.35% [at 16.1 µM] | –
2 | CO[C@@]1(NC(=O)Cc2cccs2)C(=O)N2C(C(=O)O)=C(COC(N)=O)CS[C@@H]21 | 17.2% | –
3 | CNC(=O)c1c(I)c(NC(=O)CCCCC(=O)Nc2c(I)c(C(=O)O)c(I)c(C(=O)NC)c2I)c(I)c(C(=O)O)c1I | -6.09% | –
4 | O=C(CCN1CCN(CCO)CC1)N1c2ccccc2Sc2ccc(C(F)(F)F)cc21 | -13.2% | –
5 | Cc1nc2ccccc2n1Cc1ccc(Cl)cc1 | -11.3% | –
6 | CN1CCN(c2cc3c(nn2)Oc2ccccc2N3C)CC1 | 3.03% [at 16.1 µM] | –
7 | O=C(/C=C/c1ccccc1)NCCO | -5.46% | –
8 | CN(C)CCn1nnnc1SCC1=C(C(=O)O)N2C(=O)[C@@H](NC(=O)Cc3csc(N)n3)[C@H]2SC1 | 14.9% | –
9 | CC(=O)SCC(CC(=O)c1ccc(C)cc1)C(=O)O (stereo not given) | 12.6% | –
10 | Nc1ccc(C(=O)O)c(O)c1 | 8.27% | –
11 | CC(C)(C)c1nnc(NS(=O)(=O)c2ccc(N)cc2)s1 | 1.54% | –
12 | CC(C(=O)O)c1ccc2c(c1)[nH]c1ccc(Cl)cc12 (stereo not given) | -8.63% | –
13 | CCC1C(=O)OCC1Cc1cncn1C (stereo not given) | 5.07% | –
14 | CC(N)C(=O)OC(C)(C)Cc1ccc(Cl)cc1 (stereo not given) | -7.77% | –
15 | O=C(O)Cc1ccc2c(c1)C(=O)c1ccccc1CO2 | 17.6% | –
16 | CCCCCCCCCCCCCCCCCC(=O)O | 17.4% | –
17 | Cc1c(Nc2ncccc2C(=O)O)cccc1C(F)(F)F | 1.74% | –
18 | C=CCCCCCCCCC(=O)O | 0.346% | –
19 | C#CC1(O)CC[C@H]2[C@@H]3CCC4=CCCC[C@@H]4[C@H]3CC[C@@]21C (stereo not given in full) | -27.5% | –
20 | O=c1cc(-c2ccccc2)oc2ccccc12 | -21.4% [at 92.7 µM] | –

Row | Structure (SMILES) | activity change, negative = cytotoxic | Potency
21 | CCCCCCCCCCCC(=O)[O][Sn]([CH2]CCC)([CH2]CCC)[O]C(=O)CCCCCCCCCCC | 11.9% | –
22 | CC(C(=O)O)c1ccc(C(=O)c2ccccc2)s1 (stereo not given) | -7.33% | –
23 | Nc1cc(-c2ccncc2)c[nH]c1=O | 5.63% | –
24 | O=C(Nc1ccc(C(=O)O)c(O)c1)c1ccccc1 | 7.63% | –
25 | NC(=O)C(c1ccccc1)(c1ccccc1)[C@@H]1CCN(CCc2ccc3c(c2)CCO3)C1 | 4.65% | –
26 | CCCCCCOc1ccccc1C(N)=O | -12% | –
27 | COc1cccc2c1C(=O)c1c(O)c3c(c(O)c1C2=O)C[C@@](O)(C(=O)CO)C[C@@H]3O[C@H]1C[C@H](N)[C@H](O[C@@H]2CCCCO2)[C@H](C)O1 | – | 8.41 µM (active)
28 | CC(C(=O)O)c1ccc(C(=O)c2cccs2)cc1 (stereo not given) | -5.52% | –
29 | COc1ccc(-c2cc(=S)ss2)cc1 | -10.3% | –
30 | CCCCC1C(=O)N(c2ccccc2)N(c2ccc(O)cc2)C1=O (stereo not given) | – | 6.68 µM (active)
31 | Cc1[nH]cnc1CN1CCc2c(c3ccccc3n2C)C1=O | 11.5% | –
32 | O=C1CN(/N=C/c2ccc([N+](=O)[O-])o2)C(=O)N1 | -1.04% | –
33 | COc1ccnc2c1CCCCC2S(=O)c1nc2ccccc2[nH]1 (stereo not given) | 15.6% | –
34 | Nc1c(CC(=O)O)cccc1C(=O)c1ccc(Br)cc1 | 9.01% | –
35 | CC(=O)c1ccc(OCC(=O)N2CCCCC2)cc1 | 2.26% | –
36 | C[N+]1(C)[C@@H]2CC(OC(=O)[C@H](CO)c3ccccc3)C[C@H]1[C@@H]1O[C@@H]12 (stereo not given in full) | 5.56% | –
37 | CN1CC(=O)N/C1=N/C(=O)Nc1cccc(Cl)c1 | 10.7% | –
38 | CN(C)c1ccc(C(=C2C=CC(=[N+](C)C)C=C2)c2ccccc2)cc1 | – | 0.0596 µM (active)
39 | N=C(N)N | 10.3% | –
40 | Cc1ccc(O)c(-n2nc3ccccc3n2)c1 | -2.74% | –
